Laboratory results: publication PMC4552634, “A New Set of Chemical Starting Points with Plasmodium falciparum Transmission-Blocking Potential for Antimalarial Drug Discovery” (PLoS ONE, 2015)
The whole screen tested about 13,000 compounds, of which about 3,200 (25%) showed an effect of 50% or more. The list shows a part of the results.

These compounds were tested on P. falciparum stage V gametocytes. Details: 48 h, 5 µM; inhibitor.
Design: BacTiter-Glo ATP luminescence viability of purified stage V gametocytes in 384-well plates, per cent inhibition versus DMSO

Compared with `CCC[C@@H]([C@@H](CC1CCC(C)CC1)C(=O)N[C@@H](CO)C(=O)Nc1nccs1)N(O)C=O` (stereo partly drawn) [TCMDC-138150], `CCOC(=O)NCCSC(C)(C)[C@H](NC(=O)[C@H](Cc1cc2ccccc2s1)[C@H](CC)N(O)C=O)C(=O)Nc1nccs1` [TCMDC-137792] is higher in “% Inhibition” value: 0.01446% for the first, 7.703% for the second.

Compared with `CC(C)c1nc2c(N)nc(N)nc2nc1N` [TCMDC-141986], `CC(C)Cc1nc(N)nc(N)c1-c1ccc(Cl)cc1` [TCMDC-137932] is higher in “% Inhibition” value: 9.894% for the first, 19.17% for the second.

Going from `O=C(NCCNc1ccnc2cc(Cl)ccc12)c1ccccc1F` [TCMDC-125232] to `Fc1ccc(Nc2ccnc3cc(I)ccc23)c(Cl)c1` [TCMDC-138387], the “% Inhibition” value rises from -18.32% to 14.07%.

Compared with `Cn1nccc1C(=O)NCCNCc1cccc(-c2ccc(-c3nc4ccccc4[nH]3)s2)c1.O=C(O)C(F)(F)F` [TCMDC-133003], `Cn1nccc1C(=O)NCCNCc1ccc(-c2cccc(-c3nc4cc(F)ccc4[nH]3)c2)cc1.O=C(O)C(F)(F)F` [TCMDC-133016] is lower in “% Inhibition” value: -10.06% for the first, -24.65% for the second.

First: Cc1ccc(NC(C)C(=O)Nc2ccc(C#N)cc2)cc1S(=O)(=O)N1CCCCC1 (stereo not drawn) [TCMDC-124508]
Second: CC(C)NCc1cccc(-c2ccc(NC(=O)c3ccc(C#N)cc3)cc2)c1 [TCMDC-132669]
The “% Inhibition” value of the first is lower: -17.26% for the first, -2.892% for the second.

Compared with `N#Cc1ccc(Sc2nnc(-c3ccccc3Cl)n2CC2CCCCC2)cc1[N+](=O)[O-]` [TCMDC-135616], `CCn1c(Sc2ccc(C#N)c([N+](=O)[O-])c2)nnc1-c1cc(OC)cc(OC)c1` [TCMDC-135587] is higher in “% Inhibition” value: 15.71% for the first, 21.42% for the second.

First: COc1cc(OC)cc(-c2nn(-c3ccc([N+](=O)[O-])cc3C#N)c(=S)n2CC2CCCO2)c1 (stereo not drawn) [TCMDC-134716]
Second: COc1cc(OC)cc(-c2nn(-c3ccc([N+](=O)[O-])cc3Cl)c(=S)n2CC2CCCO2)c1 (stereo not drawn) [TCMDC-135129]
The “% Inhibition” value of the first is higher: 96.39% for the first, 88.54% for the second.

Compared with `COc1cc(NC(=O)c2cc([N+](=O)[O-])ccc2NC(=O)CNC2CCCCC2C)cc(OC)c1` (stereo not drawn) [TCMDC-125301], `CCCn1c(Sc2ccc(C#N)c([N+](=O)[O-])c2)nnc1-c1cc(OC)cc(OC)c1` [TCMDC-135577] is higher in “% Inhibition” value: -14.04% for the first, 43.88% for the second.

Compared with `CCCCn1c(Sc2ccc(C#N)c([N+](=O)[O-])c2)nnc1-c1cc(OC)cc(OC)c1` [TCMDC-135578], `N#Cc1cc([N+](=O)[O-])ccc1-n1nc(-c2cccc(Cl)c2)n(CC2CCCO2)c1=S` (stereo not drawn) [TCMDC-134718] is higher in “% Inhibition” value: 32.96% for the first, 89.7% for the second.

Compared with `Nc1nc(N)c2c(Cc3ccc(Br)cc3)cccc2n1` [TCMDC-137800], `Nc1nc(N)c2c(Oc3cccc(Cl)c3)cccc2n1` [TCMDC-137741] is lower in “% Inhibition” value: 14.7% for the first, -2.704% for the second.

Going from `CCOC(=O)C(C(C)=O)C(c1ccccc1)C(C(C)=O)C(=O)OCC` (stereo not drawn) [TCMDC-125515] to `CCOC(=O)Cn1ccc2c(NCc3ccccc3)nc(C)nc21` [TCMDC-137249], the “% Inhibition” value falls from 28.08% to 9.107%.

Compared with `CC1CCCC(NC(=O)CCOc2ccccc2)C1` (stereo not drawn) [TCMDC-139363], `COc1cccc(C(=O)NCCOc2ccccc2)c1Oc1ccccc1` [TCMDC-141238] is lower in “% Inhibition” value: 13.69% for the first, 4.712% for the second.

First: CCOC(=O)c1ccc(NC(=O)N(Cc2ccc(-c3ccc(CN4CCNCC4)cc3)cc2)Cc2cccnc2)cc1 [TCMDC-139650]
Second: CCOC(=O)c1ccc(NC(=O)N(Cc2ccc(-c3ccc(CN4CCNCC4)cc3)cc2)C2CCN(Cc3ccccc3)CC2)cc1 [TCMDC-139651]
The “% Inhibition” value of the first is lower: 18.76% for the first, 101.9% for the second.

Compared with `CCOC(=O)c1ccc(NC(=O)N(Cc2ccc(-c3cccc(CN4CCNCC4)c3)cc2)C2CCN(Cc3ccccc3)CC2)cc1` [TCMDC-139636], `CN1CCCN(Cc2ccc(-c3ccc(NC(=O)c4ccc(C#N)cc4)cc3)cc2)CC1` [TCMDC-132588] is lower in “% Inhibition” value: 111.5% for the first, 15.04% for the second.

Going from `Cn1nc(C(F)(F)F)c(-c2ccc(Br)cc2)c1NC(=O)Nc1ccc(F)cc1F` [TCMDC-124576] to `Cn1nc(C(F)(F)F)c(-c2ccc(F)cc2)c1NC(=O)Nc1ccc(F)cc1F` [TCMDC-123774], the “% Inhibition” value rises from 44.22% to 47.06%.

Going from `COc1ccc(-c2c(C(F)(F)F)nn(C)c2NC(=O)Nc2ccc(F)cc2F)cc1` [TCMDC-123775] to `Cn1nc(C(F)(F)F)c(-c2ccc(F)cc2)c1NC(=O)Nc1ccc(F)cc1` [TCMDC-124506], the “% Inhibition” value falls from 71.46% to 65.51%.

Going from `O=C(Nc1ccccc1C(F)(F)F)Nc1nn(Cc2c(F)cccc2Cl)cc1Br` [TCMDC-124365] to `Cn1nc(C(F)(F)F)c(-c2ccc(Br)cc2)c1NC(=O)Cc1ccccc1F` [TCMDC-123792], the “% Inhibition” value rises from -20.4% to 91.27%.

Going from `CN1CCN=C1c1ccc(NC(=O)Nc2ccc(C3=NCCN3C)cc2)cc1` [TCMDC-137204] to `O=C(Nc1ccccc1)Nc1ccc(-n2ccc(C(F)(F)F)n2)cc1` [TCMDC-123480], the “% Inhibition” value falls from 15.96% to -19.16%.

Going from `COc1ccc(NC(=O)Nc2cccc(-c3cccc(-c4nc5ccc(F)cc5[nH]4)c3)c2)cc1` [TCMDC-133249] to `CC(C)NCc1cccc(-c2ccc(NC(=O)c3ccc(F)cc3)cc2)c1` [TCMDC-132666], the “% Inhibition” value falls from -8.23% to -42.89%.

Going from `OC(CN1CCN(c2cccc(Cl)c2)CC1)C(c1ccccc1)c1ccccc1` (stereo not drawn) [TCMDC-123456] to `CN1CCN(Cc2cccc(-c3ccc4c(Nc5ccc(F)cc5Cl)ccnc4c3)c2)CC1` [TCMDC-138417], the “% Inhibition” value rises from 0.2376% to 75.62%.

Going from `COc1cccc2cc(C(=O)N[C@@H](CC(C)C)C(=O)N[C@H](C=NN3CCCC3=O)Cc3ccccc3)oc12` [TCMDC-136091] to `CC(C)NCc1cccc(-c2cccc(NC(=O)c3cccc(C#N)c3)c2)c1` [TCMDC-132662], the “% Inhibition” value falls from 20.05% to 13.1%.

First: CC(c1cccc(Nc2nccc(-c3c(-c4cccc(NC(=O)c5c(F)cccc5F)c4)nn4ncccc34)n2)c1)S(C)(=O)=O (stereo not drawn) [TCMDC-135696]
Second: CC(C)NCc1cccc(-c2cccc(NC(=O)c3ccc(C#N)cc3)c2)c1 [TCMDC-132656]
The “% Inhibition” value of the first is lower: -68.26% for the first, 89.01% for the second.

First: CCCCCN1CCCC1CNS(=O)(=O)c1ccc(C(=O)Nc2cccc(C(F)(F)F)c2)cc1 (stereo not drawn) [TCMDC-133688]
Second: CC(C)NCc1ccc(-c2cccc(NC(=O)c3ccc(F)cc3)c2)cc1 [TCMDC-132635]
The “% Inhibition” value of the first is lower: -7.266% for the first, 20.54% for the second.

First: CN1CCc2cc(CN3CC4(C)CC3CC(C)(C)C4)c(O)cc2C(c2ccccc2)C1 (stereo not drawn) [TCMDC-131903]
Second: Cc1cc(C2CCCCN2C)ccc1-c1ccc(C(=O)N2CCc3cc4c(cc32)C2(CCN(C)CC2)CO4)cc1 (stereo not drawn) [TCMDC-139081]
The “% Inhibition” value of the first is lower: -50.67% for the first, 76.58% for the second.

Going from `CC(C)NCc1ccc(-c2ccc(NC(=O)c3cccc(C#N)c3)cc2)cc1` [TCMDC-132595] to `CC(C)NCc1cccc(-c2ccc(NC(=O)c3cccc(C#N)c3)cc2)c1` [TCMDC-132672], the “% Inhibition” value falls from 51.63% to -57.78%.

Compared with `CC(C)NCc1ccc(-c2cccc(NC(=O)c3ccc(Cl)cc3)c2)cc1` [TCMDC-132629], `CC(C)NCc1ccc(-c2cccc(NC(=O)c3ccc(C#N)cc3)c2)cc1` [TCMDC-132638] is higher in “% Inhibition” value: -59.93% for the first, 83.96% for the second.

Compared with `CC(C)NCc1ccc(-c2cccc(NC(=O)c3cccc(C#N)c3)c2)cc1` [TCMDC-132649], `CC(C)NCc1ccc(-c2ccc(NC(=O)c3ccc(C#N)cc3)cc2)cc1` [TCMDC-132589] is higher in “% Inhibition” value: 48.87% for the first, 83.96% for the second.

Going from `Nc1ncc(-c2cn[nH]c2)cc1-c1nc2ccc(Cl)cc2[nH]1` [TCMDC-133560] to `CCOc1cc(Cc2cnc(N)nc2N)ccc1OC` [TCMDC-137931], the “% Inhibition” value rises from -7.229% to 24.72%.

Compared with `C=CCc1cc(Cc2cnc(N)nc2N)cc(CCC)c1OC` [TCMDC-138039], `CN(C)CCN(C)Cc1cccc(-c2ccc3c(Nc4ccc(F)cc4Cl)ccnc3c2)c1` [TCMDC-138416] is higher in “% Inhibition” value: 23.16% for the first, 87.2% for the second.

Compared with `O=C(O)c1ccc(-c2cnc3ccc(NC4CCC(O)CC4)nn23)cc1` (stereo not drawn) [TCMDC-136692], `COc1ccc2nccc([C@@H](O)CN3CCC(NC/C=C/c4cccnc4)CC3)c2c1` [TCMDC-140747] is lower in “% Inhibition” value: 8.489% for the first, -1.69% for the second.

First: Cc1c(C)n(C2CCCC2)c2ncnc(OC3CCN(CC(=O)NC4CC4)CC3)c12 [TCMDC-133310]
Second: Cc1cc(-c2ncc[nH]2)ccc1-c1ccc(C(=O)N2CCc3cc4c(cc32)C2(CCN(C)CC2)CO4)cc1 [TCMDC-139079]
The “% Inhibition” value of the first is higher: -5.87% for the first, -8.812% for the second.

Going from `COc1cc2c(cc1N1CC(C)NC(C)C1)N(C(=O)c1ccc(-c3ccc(-c4ncc[nH]4)cc3C)cc1)CC2` (stereo not drawn) [TCMDC-141160] to `CN1CCN(Cc2cccc(-c3ccc4c(Nc5cc(O)c(Cl)cc5F)ccnc4c3)c2)CC1` [TCMDC-138430], the “% Inhibition” value rises from 13.02% to 33.23%.

First: CN(C)CCNCc1ncsc1-c1ccc2c(Nc3ccc(F)cc3Cl)ccnc2c1 [TCMDC-138466]
Second: CN(C)CCNCc1cccc(-c2ccc3c(Nc4ccc(F)cc4Cl)ccnc3c2)c1 [TCMDC-138412]
The “% Inhibition” value of the first is lower: 30.52% for the first, 66.82% for the second.

Compared with `CN(C)CCNCc1cccc(-c2ccc3c(Nc4cc(O)c(Cl)cc4F)ccnc3c2)c1` [TCMDC-138413], `COCCNCc1cccc(-c2ccc3c(Nc4cc(O)c(Cl)cc4F)ccnc3c2)c1` [TCMDC-138429] is lower in “% Inhibition” value: 57.17% for the first, 38.53% for the second.

Going from `CS(=O)(=O)CCNCc1cccc(-c2ccc3c(Nc4cc(O)c(Cl)cc4F)ccnc3c2)c1` [TCMDC-138435] to `CN(C)CCN(C)Cc1cccc(-c2ccc3c(Nc4cc(O)c(Cl)cc4F)ccnc3c2)c1` [TCMDC-138432], the “% Inhibition” value rises from -21.48% to 25.38%.

Going from `Fc1ccc(Nc2ccnc3cc(-c4cccc(CN5CCCCC5)c4)ccc23)c(Cl)c1` [TCMDC-138418] to `COCCNCc1cccc(-c2ccc3c(Nc4ccc(F)cc4Cl)ccnc3c2)c1` [TCMDC-138415], the “% Inhibition” value rises from 24.75% to 42.47%.
